Hits are enriched below; roughly 0.99% of the tested compounds scored in any of these assays.
LANA-H2B inh – blocks KSHV LANA binding to histone H2A/H2B | hit rate 0.6% among 320,000 | AID 2629 | cell-free LANA-H2A/H2B peptide, fluorescence polarization | Q9QR71 | inhibition, % (test concentration not listed); in the data active = inhibition mostly above about 10%, no sharp cut-off; inactive = mostly below about 6.7%
Keap1-Nrf2 PPI – Keap1-Nrf2 (human) interaction inhibition; hit rate 0.15% among 340,000; inhibition, % at 9.4 µM; AID 504523; Keap1 Kelch-Nrf2 peptide fluorescence polarization, 1536-well; in the data active = inhibition above about 12%;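 also: human Keap1 Kelch domain with fluorescein labeled Nrf2 9mer peptide probe; 0% = neutral control wells and 100% = peptide positive control; higher means more block of Keap1 binding to Nrf2 peptide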
Target sequence (Q14145 whole entry, looked up, the tested form may be a part): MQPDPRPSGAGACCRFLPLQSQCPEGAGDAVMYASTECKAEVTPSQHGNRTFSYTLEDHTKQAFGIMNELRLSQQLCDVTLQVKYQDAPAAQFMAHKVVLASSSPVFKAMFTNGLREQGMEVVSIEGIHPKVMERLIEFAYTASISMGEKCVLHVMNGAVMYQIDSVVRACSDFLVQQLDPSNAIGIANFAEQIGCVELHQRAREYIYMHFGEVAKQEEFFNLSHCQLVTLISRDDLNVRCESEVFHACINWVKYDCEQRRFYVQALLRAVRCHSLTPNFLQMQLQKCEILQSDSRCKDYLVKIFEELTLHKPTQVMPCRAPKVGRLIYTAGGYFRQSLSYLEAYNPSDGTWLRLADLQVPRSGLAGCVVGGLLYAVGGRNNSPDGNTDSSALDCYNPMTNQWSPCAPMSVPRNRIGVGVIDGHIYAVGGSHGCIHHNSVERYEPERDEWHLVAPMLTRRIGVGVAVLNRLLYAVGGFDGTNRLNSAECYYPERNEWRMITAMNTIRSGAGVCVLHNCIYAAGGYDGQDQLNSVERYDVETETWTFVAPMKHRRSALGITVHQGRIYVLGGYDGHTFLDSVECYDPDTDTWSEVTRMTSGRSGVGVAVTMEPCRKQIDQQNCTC
Cardiac RTF inh – cardiac RTF calcium desensitization; hit rate 0.12% among 340,000; inhibition, % at 7.15 µM; IANBD-labeled cardiac RTF, Ca2+ fluorescence;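 active = inhibition above the mean inhibition of all tested compounds plus 3 SD, cut at about 17% in these data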;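 also: assay run at fixed EC70 calcium of 1.6 mM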
LANA DNA inh – inhibitors of KSHV LANA C-terminal domain DNA binding; inhibition, % at 9 µM; hit rate 0.078% among 340,000; MBP-C-LANA/FAM-LBS DNA binding, fluorescence polarization; AID 504423;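 active = highest replicate inhibition at or above 60% at 9 µM, even if other replicates fall short; inactive = all replicates below 60% inhibition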;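 also: 0% = neutral control wells and 100% = 4 µM acridine orange control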
cardiac RTF act – cardiac RTF calcium sensitization. P19429+P45379. IANBD-labeled TnC RTF fluorescence at EC20 calcium; 0% EC20 calcium, 100% full calcium. activation, % at 7.2 µM. hit rate 0.24% among 340,000. AID 493008;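 active = activation above the mean over all tested compounds plus 3 SD, cut at about 30% in these data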;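 also: rise in fluorescence read as greater calcium sensitivity of cardiac thin filaments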
* hit, by the source's call; i = inactive; . = no result shown; + = active, no number; ! = not active in a repeat.

SMILES | LANA-H2B inh | Keap1-Nrf2 PPI | Cardiac RTF inh | LANA DNA inh | cardiac RTF act
CCCN(CC(=O)Nc1ccccc1OC)C(=O)c1cc(-c2ccccc2)nn1-c1ccccc1 | 49* | -3 | -3 | 1 | -3
O=C(Nc1cccc2oc(=O)ccc12)c1ccc([N+](=O)[O-])cc1[N+](=O)[O-] | -2 | -1 | 11 | -1 | -6
Cc1c(C(=O)N2CCCCC2)c(S(=O)(=O)NCCc2ccc(Cl)cc2)c(C)n1C | -2 | 2 | -12 | 2 | -6
CCOC(=O)[C@H]1[C@H]2COc3ccccc3[C@@H]2N2C(=O)CN(Cc3ccc(C)cc3)C(=O)[C@@]12C | 20 | 8 | -62 | 61* | 19
Cc1cc(C)cc(OCc2ccc(C(=O)NC3CCOC3=O)o2)c1 (stereo unspecified) | 1 | -5 | -11 | 2 | 2
O=C(NCCCN1CCOCC1)c1coc2ccccc2c1=O | 6 | 0 | -6 | 0 | 0
COc1ccc(C(=O)c2sc3nc(C)cc(-c4cccs4)c3c2N)cc1 | . | -2 | -47 | 4 | 68*
COc1ccc(N/C=C/C(=O)c2ccc(Cl)cc2)cc1 | 33* | 0 | -2 | 3 | 0
O=C1NC(=Nc2cccnc2)S/C1=C\c1cccc(F)c1 | -1 | 0 | -9 | 0 | -1
O=C1CC(c2ccccc2)CC(O)=C1C=NCCN1CCNCC1 (stereo unspecified) | -2 | 1 | 6 | 2 | 0
Cc1cc(NC(=O)CN2CCCC2c2nc3ccccc3s2)no1 (stereo unspecified) | 15* | -8 | -20 | -1 | 12
CCC/C=N/Nc1nnc(Cc2ccc(OC)c(OC)c2)c(=O)[nH]1 | -2 | -3 | -10 | 0 | 0
CCN1CCCC(OC(=O)C(c2ccccc2)c2ccccc2)C1 (stereo unspecified) | -6 | -5 | 17 | 1 | 8
CCOCCCNC(=O)C(NC(=O)c1ccccn1)c1ccc(C)cc1 (stereo unspecified) | 12* | 3 | -8 | 0 | 4
CCc1cccc(NS(=O)(=O)c2ccc3c(c2)NC(=O)CO3)c1 | -3 | -4 | -1 | 1 | -3
Cc1ccc(C2=NNC(=O)C(c3c[nH]c4ccccc34)C2)cc1 (stereo unspecified) | -1 | 1 | 1 | 1 | 2
CCC1(c2ccc(F)cc2)NC(=O)N(CC(=O)N2c3ccccc3NC(=O)CC2C)C1=O (stereo unspecified) | 1 | -4 | 0 | -1 | -1
Cc1nonc1OCCNCCNc1ccccc1[N+](=O)[O-] | 24* | -3 | 5 | 1 | 1
Cc1[nH]c(=S)[nH]c(=O)c1CCCO | 18* | -2 | 8 | 0 | -4
Cc1ccccc1Nc1nc(CSc2nnnn2-c2ccccc2)cs1 | -1 | 0 | -2 | 0 | 1
Cc1oc2c(C)c3oc(=O)c(CCC(=O)NCCCN4CCOCC4)c(C)c3cc2c1C | -4 | -10 | -3 | -3 | 1
O=C(NC1CC1)C1CCN(c2ccc(S(=O)(=O)N3CCOCC3)cc2Cl)CC1 | 0 | 6 | -7 | 1 | 6
O=C(CSc1nnc(-c2ccc(F)cc2)n1-c1ccccc1)NCCN1C(=O)CSC1=O | 4 | -1 | -6 | 2 | 5
O=C1CCCC2=C1C(c1ccc(Br)cc1)c1c([nH]c(=S)[nH]c1=O)N2 (stereo unspecified) | 1 | 0 | -6 | 4 | -3
CCOc1ccc(C(=O)NC(C)C2COc3ccccc3O2)cc1 (stereo unspecified) | 36* | -3 | -3 | 0 | -7
SMILES | LANA-H2B inh | Keap1-Nrf2 PPI | Cardiac RTF inh | LANA DNA inh | cardiac RTF act
CCCCN(C)CCNC(=O)CN1C(=O)CSc2ccc(S(=O)(=O)N3CCCC3)cc21 | 19* | 2 | 3 | -1 | 0
Cc1ccc(S(=O)(=O)N(C)c2ccccc2)cc1 | 6 | 1 | 0 | 0 | -1
COc1ccccc1CN(C)C(=O)C1COc2ccccc2O1 (stereo unspecified) | -3 | -3 | 1 | 1 | -2
O=C(C[C@@H]1C/C=C/CCCC(=O)O[C@H](c2ccccc2)CNC1=O)N[C@H](CO)Cc1ccccc1 | 10* | 6 | 0 | -1 | 4
COc1ccc(N=Nc2ccc(N)nc2N)cc1 | -5 | -3 | 0 | 0 | -6
COC1=C/C(=C/c2c(N)n3nc(CC(=O)N4CCCC4)sc3nc2=O)C=CC1=O | 1 | -5 | -4 | 57 | 9
O=c1c2ccccc2nc(-c2ccccc2)n1CCN1CCOCC1 | 4 | -2 | -14 | -1 | -5
COc1ccc(/C=c2\s/c(=C/C(=O)c3ccc(C)cc3)[nH]c2=O)cc1OC | -1 | -4 | -42 | 2 | 30*
COc1ccccc1NS(=O)(=O)c1cc(C(=O)NCC(c2cccs2)N2CCOCC2)ccc1C (stereo unspecified) | 1 | 2 | 2 | -3 | 4
COc1ccc(C(C(=O)NCCC(C)C)N(CCO)C(=O)c2snc(C(N)=O)c2N)cc1OC (stereo unspecified) | 2 | 1 | -13 | 1 | 1
CCOC(=O)C1C(=O)OC2(CCOC(C)(C)C2)C1C(=O)OCC (stereo unspecified) | 29* | -3 | -3 | -1 | -2
COc1cc(/C=C2\SC(=Nc3ccc(Cl)c(C(=O)O)c3)NC2=O)c(Br)c(Br)c1O | -34 | -92 | -135 | -55 | 70*
CSCCC(NC(N)=O)C(=O)Nc1cccc(S(=O)(=O)N2CCOCC2)c1 (stereo unspecified) | -4 | -3 | -34 | -1 | 2
COc1cccc2c3c(c(C)nc12)CC(C)O3 (stereo unspecified) | -2 | 2 | 1 | 1 | 4
CC(C)CSC1=NSC2=NC(=O)/C(=C\c3coc4ccccc4c3=O)C(=N)N12 | 60* | -122 | i | 5 | 662*
CCN1CCN(C2=CC3=CC(=C(C#N)C#N)CCC3CC2)CC1 (stereo unspecified) | . | -394 | i | -61 | +
COc1ccc(OC)c(N(CC(=O)NCc2ccccc2)S(=O)(=O)c2ccc(OC)c(OC)c2)c1 | 41* | -3 | -6 | 3 | 1
CN(C)C(=O)Oc1ccc[n+](C)c1 | 74*! | -3 | 8 | 0 | 4
Cc1c2cc(O)c(=O)cc-2oc2cc(O)c(O)cc12 | 114* | 121* | -20 | 164* | 109*
O=C(CC1C(=O)NCCN1Cc1cccc(F)c1)NCCCN1CCCC1=O (stereo unspecified) | 15* | 2 | -14 | 1 | 8
CCCCCCCCC(=O)O | -4 | . | . | . | .
O=C(c1ccco1)N1CCN(c2cc(=O)n(-c3ccc(Cl)cc3)c(=O)[nH]2)CC1 | 19* | -6 | -2 | 0 | -8
CC(=O)N1CCC(N2CCN(Cc3ccc(C)cc3)C(CCO)C2)CC1 (stereo unspecified) | 77* | 0 | -2 | -1 | -1
Cc1ccc(C2CC(c3cccs3)=NN2C(=O)c2ccco2)o1 (stereo unspecified) | 20* | 1 | 1 | -1 | -2
COc1cc2c3nnc(-c4ccc(F)cc4)c-3cn(Cc3ccc(F)cc3)c2cc1OC | -2 | 8 | -5 | 24 | 0

Compound activity: PubChem BioAssay, several laboratories
